The text below walks through data of PubChem BioAssay (NCI).

SMILES strings stand for the structures. Compounds without any hit were thinned out: in the full panel of roughly 83,000, 20% have a hit.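 Assay: single dose, 48 h. Readout: percent growth (0 = no net growth; negative = cell death). Active: <10.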 Values without a mark were called inactive. Activity calls are given as the source filed them.

Test systems include NCI-H23 lung; NCI-H226 lung; NCI-H322M lung; HOP-62 NSCLC; NCI-H460 lung; HOP-92 NSCLC; NCI-H522 lung; A549/ATCC NSCLC; 786-0 renal; COLO 205 colon.
Holding throughout (assay): NCI-60 one-dose screen, 48 h (100 = growth as untreated, 0 = no growth, -100 = all killed)
Details in all cases: 10 µM unless noted

Regarding `COc1ccc(C(=O)/C=C/c2cccc(Br)c2)cc1S(N)(=O)=O`, the growth is -66.3% (active) in the test with NCI-H23 lung; 17.4% with NCI-H226 lung; 3.22% (active) with NCI-H322M lung; -86.8% (active) with HOP-62 NSCLC; 2.36% (active) in the test with NCI-H460 lung; -9.79% (active) with HOP-92 NSCLC. The growth is -79% (active) in the test with NCI-H522 lung, -86.2% (active) with A549/ATCC NSCLC, -98.3% (active) in the test on 786-0 renal and -92.6% (active) with COLO 205 colon.

Consider `COc1c(F)ccc(C(=O)Nc2ccc3nc(NC(=O)C4CCCN(S(=O)(=O)c5cccc(Cl)c5)C4)sc3c2)c1F` (stereo not given), for which the growth in the test with NCI-H23 lung was 88.9%; in the test on NCI-H226 lung, 77.3%; in the test with NCI-H322M lung, 87.2%; in the test on HOP-62 NSCLC it was 103%; in the test with NCI-H460 lung, 82%; in the test on NCI-H522 lung it was 79%. Besides, the figures for the growth in the test with A549/ATCC NSCLC, with 786-0 renal and in the test with COLO 205 colon were 68%, 61% and 86.2%, respectively.

Regarding `Cn1cc(-c2cc3nc(-c4cn(C)c5ncc(Br)cc45)cc(N)n3n2)c2cc(Cl)ccc21`, the growth is -77% (active) in the test with NCI-H23 lung; -40.8% (active) in the test with NCI-H226 lung; -73.1% (active) in the test with NCI-H322M lung; -78.1% (active) with HOP-62 NSCLC; -69.9% (active) in the test with NCI-H460 lung; -79.8% (active) in the test with NCI-H522 lung. The growth in the test on A549/ATCC NSCLC was -75.2% (active); with 786-0 renal it was -65.3% (active); in the test on COLO 205 colon, -77.6% (active).

As to `COc1ccc2c(c1)c(/C=N/Nc1ccc3ccccc3n1)cn2C`, the growth in the test with NCI-H23 lung was 36.4%; in the test with NCI-H226 lung, 32.9%; in the test with NCI-H322M lung, 36.2%; with HOP-62 NSCLC, 38.1%; in the test with NCI-H460 lung, -64.8% (active); in the test with NCI-H522 lung, 3.83% (active). For the same molecule, the growth in the test with A549/ATCC NSCLC is 14.9%; in the test on 786-0 renal it was -87% (active); in the test with COLO 205 colon, -82.7% (active).

For the molecule `CC1=C(C(=O)OCc2ccccc2)C(c2c(O)cc(O)cc2O)n2c(nc3ccccc32)N1` (stereo not given), the growth in the test on NCI-H23 lung is 65.9%; with NCI-H226 lung it was 62.2%; with NCI-H322M lung, 94.1%; with HOP-62 NSCLC, 47.8%; with NCI-H460 lung it was 29.6%; with HOP-92 NSCLC, 83.1%. Also, the growth in the test on NCI-H522 lung is 1.19% (active); in the test on A549/ATCC NSCLC it was 56.7%; in the test with 786-0 renal it was 49.4%; in the test on COLO 205 colon it was 63.5%.

On to `O=C1C(=Nc2ccc(F)c(Cl)c2)c2cccc3cccc1c23`, for which the growth is 90.9% with NCI-H23 lung; 91.9% in the test with NCI-H226 lung; 85.2% in the test with NCI-H322M lung; 81.2% in the test on HOP-62 NSCLC; 78% in the test on NCI-H460 lung; 96.9% in the test on HOP-92 NSCLC. For the same molecule, the growth is 104% in the test on NCI-H522 lung, 89.6% in the test on A549/ATCC NSCLC, 91.8% in the test with 786-0 renal and 94% in the test with COLO 205 colon.

As for `CCN(CC)CCOc1ccc(Nc2ncc3cc(-c4ccc(O)c(C#N)c4)c(=O)n(C)c3n2)cc1`, the growth in the test on NCI-H23 lung is 98%; in the test with NCI-H226 lung, 49.3%; in the test with NCI-H322M lung, 96.9%; in the test on HOP-62 NSCLC it was 91.1%; in the test with NCI-H460 lung it was 85.3%; with HOP-92 NSCLC it was -5.3% (active). In addition, the growth is 83.1% in the test with NCI-H522 lung, 94.8% in the test on A549/ATCC NSCLC, -51.2% (active) with 786-0 renal and 36.2% with COLO 205 colon.

Take `Cc1cc(=O)oc2cc(OCCCCOc3ccc(/C=C/C(=O)Nc4ccccc4N)cc3)ccc12`: the growth with NCI-H23 lung was 76%; in the test on NCI-H226 lung, 47.9%; with NCI-H322M lung, 82.2%; in the test with HOP-62 NSCLC, 69.7%; in the test on NCI-H460 lung it was 45.2%; in the test with HOP-92 NSCLC, 83%. Also, the growth in the test with NCI-H522 lung was 35.7%; in the test with A549/ATCC NSCLC, 46.9%; in the test on 786-0 renal it was 49.5%; in the test with COLO 205 colon, 44.9%.

Turning to `CC(=O)Nc1cccc(Nc2nc(NCc3ccccc3)c3ccccc3n2)c1`, the growth is -86.3% (active) with NCI-H23 lung; -84.3% (active) in the test with NCI-H226 lung; -97.2% (active) in the test on NCI-H322M lung; -90.8% (active) with HOP-62 NSCLC; -79.5% (active) in the test with NCI-H460 lung; -83.5% (active) in the test with HOP-92 NSCLC. For the same molecule, the growth with NCI-H522 lung is -83.8% (active); in the test with A549/ATCC NSCLC it was -69% (active); in the test with 786-0 renal, -89.1% (active); with COLO 205 colon, -93.9% (active).

`COc1ccc(C(=O)/C=C/c2ccccc2Cl)cc1S(N)(=O)=O`: the growth was 117% with NCI-H23 lung; 106% in the test with NCI-H226 lung; 102% in the test on NCI-H322M lung; 124% with HOP-62 NSCLC; 103% in the test with NCI-H460 lung; 102% in the test on HOP-92 NSCLC. Moreover, the growth is 102% in the test with NCI-H522 lung, 112% in the test on A549/ATCC NSCLC, 104% in the test on 786-0 renal and 106% in the test on COLO 205 colon.

On to `CC(C)Sc1nc(NCCc2c[nH]c3ccccc23)c(C#N)c(-c2ccc(F)cc2)n1`, for which the growth was 46.2% with NCI-H23 lung; 54.5% in the test with NCI-H226 lung; 85.2% with NCI-H322M lung; 51.9% in the test on HOP-62 NSCLC; 5.26% (active) with NCI-H460 lung; 20.1% in the test with HOP-92 NSCLC. In addition, the growth is 39.8% in the test on NCI-H522 lung, 51.4% in the test on A549/ATCC NSCLC, 14.4% in the test with 786-0 renal and 28.9% in the test with COLO 205 colon.

Consider `COc1ccc(-c2ccc(SCC(=O)Nc3ccc(S(N)(=O)=O)cc3Br)nn2)cc1`, for which the growth was 77.4% in the test on NCI-H23 lung; 52.9% in the test on NCI-H226 lung; 84.5% with NCI-H322M lung; -9.99% (active) in the test on HOP-62 NSCLC; 70.2% with NCI-H460 lung; 37.2% with NCI-H522 lung. For the same molecule, the results for the growth in the test with A549/ATCC NSCLC, in the test with 786-0 renal and in the test with COLO 205 colon were 64.4%, 33.8% and 115%, respectively.

On to `CCS(=O)(=O)N1CCCC(C(=O)Nc2nc3ccc(NC(=O)c4ccc(F)c(OC)c4F)cc3s2)C1` (stereo not given), for which the growth is 47.5% in the test with NCI-H23 lung; 48% in the test on NCI-H226 lung; 82.3% in the test with NCI-H322M lung; 80.6% in the test with HOP-62 NSCLC; 62.5% in the test on NCI-H460 lung; 52% with NCI-H522 lung. Moreover, the values for the growth in the test with A549/ATCC NSCLC, with 786-0 renal and in the test on COLO 205 colon were 77.4%, 58.1% and 54.3%, respectively.
